This is an account of results in PMC5540273 (PLoS ONE, 2017).

One assay concerns T1, PYK2.
T1 construct: gene PTK2B
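Note: kd values determined as follow-up on hits from a single-replicate KINOMEscan panel screen.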

One may read the Kd as the constant that tells how readily two partners part at equilibrium. A low value points to tighter binding. As for `CC(C)(C)c1ccc(C(=O)Nc2cn3cc(Cl)ccc3n2)cc1`, the Kd in the assay with PYK2 was over 10000 nM.

Consider `O=S(=O)(c1ccc(-c2ccnc3[nH]ccc23)cc1)N1CCCC1` [GSK846226], for which the Kd in the assay on RIOK1 is 610 nM.

In turn, `Cc1nnc(-c2ccc3occ(-c4ccc(S(C)=O)cc4)c3c2)[nH]1` (stereo not shown) registered a Kd with RIPK1 of over 10000 nM.

In the assay with RIPK2, `Cn1cncc1-c1ccc2ncnc(Nc3ccc(OCc4ccccc4)cc3)c2c1` [GW320571] gave a Kd of 91 nM.

The compound `Cl.NC(=O)c1cccc(Nc2nccc(Nc3ccc(Oc4cccc(Cl)c4)c(Cl)c3)n2)c1` [GW659008] returned an equilibrium dissociation constant (Kd) in the assay on RIPK2 of 44 nM.

Take `Cc1cc(N2Cc3ccccc3C2)nc(Nc2ccc(S(=O)(=O)N3CCOCC3)cc2)n1.Cl` [GSK1669917]: the Kd with RIPK4 is over 10000 nM.

In the assay on RIPK4, `CS(=O)(=O)c1ccc(-c2nc3n(c2-c2ccncc2)CCC3)cc1` [SKF-105942] registered a Kd of over 10000 nM.
